Hit rate of the full screen: of about 65,000 compounds, about 2,100 (3.2%) showed an effect of 50% or more. The median lay at about -52%. The entries come from a sample that favours strong results as a whole.

The subject of this assay is Plasmodium falciparum. Kind of assay: Screen against P. falciparum Asexual Blood Stage (ABS), at 5uM. Type of assay: functional, Dd2. To be noted: tested at 5 uM.
As to `Fc1cnc(N2CCO[C@H]3CN(CC4CCCCC4)C[C@H]32)nc1`, the INHIBITION is reported as 34.2%.
To `CN1CCN(c2ccnc3c(F)cc(Br)cc23)CC1` belongs 0.83%; to `COCC(=O)N1C[C@H]2CNC[C@@]2(C(=O)NCc2c(C)noc2C)C1`, -53.3%; to `O=c1c2ccccc2cnn1Cc1cncn1C1CC1`, -100%.
To `CCC(CC)NCC(C)Oc1cccnc1` (stereo unspecified) belongs -116%; to `c1cnc(N2CCOCC3(CNCCO3)C2)nc1` (stereo unspecified), -4.23%.
The result for `O=C(NCc1cccnc1)Nc1cc(C(F)(F)F)c[nH]c1=O` reads 79%; that for `CC(C)n1cc(C(=O)NC2CN3CCC2CC3)c2ccccc21` (stereo unspecified), -24.9%.
Regarding `CCOc1ccc(CNCCCn2ccnc2)cc1Br`, the INHIBITION is recorded as 80.1%.
As for `O=C1NC2(CCc3ccccc31)CCN(Cc1cccnc1)C2` (stereo unspecified), the INHIBITION is -111%.
The result for `CNC(=O)[C@@H]1C[C@H]2CN(Cc3c(C)noc3C)C[C@H]2N1C(C)C` reads -39.8%.
To `COc1cc(C(C)NCc2ncccc2C)ccc1SC(F)F` (stereo unspecified) belongs 75.7%; to `CCCOc1cc(Cl)c(CN2CCNC(C(=O)NC3CC3)C2)cc1OC` (stereo unspecified), 75.4%; to `COc1cccc([C@H]2CN(C(C)=O)[C@@H]3CCN(Cc4ccsc4)C[C@H]23)c1`, 73.9%.
Turning to `O=C(NCCCNc1ccc(C(F)(F)F)cn1)c1ccc(F)cc1F`, the INHIBITION was 72.5%.
Consider `Cc1cc(CC(C)NC2CCN(CC(C)C)CC2)[nH]n1` (stereo unspecified), for which the INHIBITION is given as -57.2%.
As to `O=C(c1scc2c1OCCO2)N1CCOC(CCc2ccccc2)C1` (stereo unspecified), the INHIBITION is on record as 88.7%.
To `Clc1ccccc1C1(c2ccnc(CC3CC3)n2)CCNCC1` belongs 87.8%; to `COCC(=O)NC[C@H]1C[C@@H]2CCN1C[C@@H]2CN(C)c1ccccc1`, -64.8%; to `Cc1nc(NCC2CC2)nc2c1COCC21CCNC1` (stereo unspecified), -88.5%.
The result for `Cc1cccc(CN2C[C@@H]3COC[C@]3(COCC(=O)N(C)C)C2)n1` reads -104%; that for `CC(C)(C)c1n[nH]c(C2CN(CC3CCC3)CCO2)n1` (stereo unspecified), -108%; that for `CC(C)C(NC(=O)c1ccccc1)C(=O)N1CCC2(CC1)OCCO2` (stereo unspecified), -37.3%.
To `Cc1cc(CNC(C)Cn2cncn2)ccc1Br` (stereo unspecified) belongs -29.8%; to `CC[C@H](C)[C@@H](CO)NC(C)Cc1ccccc1F` (stereo partly specified), 49.7%; to `CN(C)C[C@]12COC[C@H]1CN(Cc1ccc3ccccc3n1)C2`, 27.2%.
With `CC(C)c1ccc(CN2C(=O)C3(CCNCC3)Nc3ccccc32)cc1`, the INHIBITION was 82%.
For `CC(C)N1[C@H](Cn2cncn2)C[C@@H]2CNCC[C@@H]21`, the INHIBITION is reported as -34.9%.
To `CCC(O)Cn1cc(C2=CCN(Cc3ccc(OC)cc3)CC2)cn1` (stereo unspecified) belongs 68.7%; to `Cc1cnccc1NCCNC1CCN(CC(C)C)CC1`, 80%; to `CN1CCCC(c2cccc(-c3cccc(C(F)(F)F)c3)n2)C1` (stereo unspecified), 73.7%.
Consider `O=S(=O)(c1cccnc1)N1C[C@@H]2COC[C@]2(CN2CCOCC2)C1`, for which the INHIBITION was -111%.
To `Fc1ccc(CN2C[C@@H](OCc3ccccn3)[C@H]3COC[C@H]32)cc1` belongs -62.3%; to `CN(C)C(=O)CN1CC[C@H]2[C@H]1CCN2c1ncccn1`, -109%.
`c1ccc(COC[C@@H]2CCC[C@@]23CNCCO3)nc1`: the INHIBITION is given as 48.6%.
The result for `COc1cc(F)ccc1C(C(=O)O)N(C)CCN1CCCC1` (stereo unspecified) reads 72.3%; that for `O=C1N(c2ccsc2)CCC12CCCN(Cc1cccnc1)C2` (stereo unspecified), -28.4%.
To `CCN1CCN(Cc2csc(C(C)C)n2)CC1` belongs -17.1%.
The result for `Cc1cc(C)c(CNc2ncnc3c2cnn3C)c(=O)[nH]1` reads -55.6%; that for `CCc1nc(-c2ccc(C(=O)N3CCC4(CC3)OCCO4)cc2)no1`, -52.5%; that for `FC(F)(F)c1nc(C2CCNCC2)no1`, -40.3%.
Take `O=C(C1CC1)N1CCC2(CC1)OCCO2`: the INHIBITION is -77.4%.
The result for `Cc1ccc2c(CC(=O)N3C[C@@H](O)[C@H](N(C)C)C3)coc2c1` reads 9.22%.
The result for `COCCN1C[C@@H]2[C@@H](OC)CCN(Cc3ccncc3)[C@@H]2C1` reads 24.3%; that for `O=C(C1CC=CC1)N1CCC2(CC1)OCCO2`, -69.1%; that for `CCN(CC)CCNS(=O)(=O)c1cccc(CSC)c1`, 83.4%.
The result for `CC(C)CNC(=O)[C@H]1C[C@H]2CN(Cc3cccnc3)C[C@@H]1O2` reads -30.9%; that for `CCC(C)N1CCC(Oc2ccc(C(=O)NCCN(C)C)cc2Cl)CC1` (stereo unspecified), 79.7%; that for `O=C1CO[C@H]2CN(Cc3cccnc3)C[C@H]2N1`, -119%.
Regarding `CC(C)c1nc(CC(=O)N2CCN(C)CC2c2ccccc2)cs1` (stereo unspecified), the INHIBITION is -16.5%.
To `O=C(C1CC=CC1)N1CCC2(CC1)CNCCO2` belongs -57.4%.

The values above are taken from ChEMBL document CHEMBL4513216, “Probing the Open Global Health Chemical Diversity Library for Multistage-Active Starting Points for Next-Generation Antimalarials” (ACS Infect Dis, 2020).
